Several values for one entry are separate records, joined by “and”; a condition that tells them apart may be missing. Equal entries are not always repeated. Inconclusive results are not listed. Activity calls are given as the source filed them. Calls follow the shape of the full dose curve. Bridge positions count the residues as written; N and C are the ends. Square brackets hold non-standard residues; d marks the D form. Peptide text beside a SMILES is read from it. hArg = N=C(N)NCCCC[C@H](N)C(=O)O; Mpa = O=C(O)CCS

Test [1] can be described thus: Cytotoxicity counterscreen for inhibitors of SARS-CoV-2 cell entry (AID 1645845). Also: nearly all actives have a fitted effect of over 50% in size. As to activity change, negative = cytotoxicity: % is scaled to controls: 0 for no effect and ±100 for the full control effect. In short, it runs like this:
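After a 15 min room-temperature ATPLite 1step step, luminescence reflected ATP remaining in HEK293-ACE2 cells exposed to compound for 1 h plus 48 h at 37 C, with percent activity set by cell and no-cell controls.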

Test [2] can be described thus: Primary qHTS to identify inhibitors of SARS-CoV-2 cell entry (AID 1645846). Also: nearly all actives have a fitted effect of over 45% in size. The conditions noted are these: activity change, negative = inhibition: at 57.1 µM (top of the series) unless noted. In short, it runs like this:
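Inhibition of spike-mediated entry was scored in human ACE2-transfected Expi293F cells. Particles were MLV-pseudotyped with Wuhan-Hu-1 S carrying a 19-aa C-terminal deletion; signal was luciferase after two days, scaled between spike PP and fusion-protein-free PP.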
Potency is read from the fitted curve at half-maximal effect.

`CC(=O)Oc1ccc(C(c2ccc(OC(C)=O)cc2)c2ccccn2)cc1`: the Potency result in test [1] and in test [2] was “inactive” in each case.
With `O=C(O)CCc1nc(-c2ccccc2)c(-c2ccccc2)o1`, in test [1], the Potency entry is “inactive”. In addition, the activity change, negative = inhibition in test [2] is 2.68%.
Turning to `CC(CNC1CCCCC1)OC(=O)c1ccccc1` (stereo unspecified), the Potency result in test [1] and in test [2] was “inactive” each time.
With `CCn1c(=O)c2c(nc(C=Cc3ccc(OC)c(OC)c3)n2C)n(CC)c1=O`, the Potency entry in test [1] and in test [2] was “inactive” each time.
In the case of `N#Cc1cc(NC(=O)C(=O)O)c(Cl)c(NC(=O)C(=O)O)c1`, the Potency entry in test [1] was “inactive”. The activity change, negative = inhibition in test [2] came to 1.2%.
Turning to `CCN[C@@H]1C[C@H](N)[C@@H](OC2OC(CN)=CCC2N)[C@H](O)[C@H]1O[C@H]1OC[C@](C)(O)[C@H](NC)[C@H]1O` (stereo partly specified), in test [1], the activity change, negative = cytotoxicity is 0.776% [at 0.702 µM] (inactive). For the same compound, the activity change, negative = inhibition in test [2] came out at 42.9% [at 0.702 µM].
In the case of `O=C1CC2(CCCC2)CC(=O)N1CCCCN1CCN(c2ncccn2)CC1`, in test [1], the Potency entry was “inactive”. Also, in test [2], the activity change, negative = inhibition was found to be 0.863%.
In the case of `CC1(C)[C@@H]2CC[C@@]1(C)C(=O)C2`, the Potency result in test [1] and in test [2] was “inactive” in each case.
In the case of `CCCCCCCCCCCCCCCC[N+](C)(C)Cc1ccccc1`, the Potency in test [1] is 22.4 µM (active); in test [2], 17.8 µM (active).
In the case of `COc1ccc(CN(CCN(C)C)c2ccccn2)cc1`, the Potency result in test [1] was “inactive”. For the same compound, the activity change, negative = inhibition in test [2] was -6.08%.
Consider `NC(=O)[C@@H]1CSSCCC(=O)N[C@@H](CCCCN=C(N)N)C(=O)NCC(=O)N[C@@H](CC(=O)O)C(=O)N[C@@H](Cc2c[nH]c3ccccc23)C(=O)N2CCC[C@H]2C(=O)N1` ([Mpa][hArg]GDWPC-NH2; disulfide 1-7), for which, in test [1], the Potency entry was “inactive”.
Regarding `CC1(C)O[C@@H]2C[C@H]3[C@@H]4C[C@H](F)C5=CC(=O)C=C[C@]5(C)[C@H]4[C@@H](O)C[C@]3(C)[C@]2(C(=O)CO)O1`, the Potency result in test [1] is “inactive”. Besides, the activity change, negative = inhibition in test [2] is 12.8% and -23.3%.
For `N[C@H](Cc1c[nH]c2ccccc12)C(=O)O`, the Potency result in test [1] and in test [2] was “inactive” each time.
`C[C@@H]1C[C@H]2[C@@H]3CCC4=CC(=O)C=C[C@]4(C)[C@@]3(F)[C@@H](O)C[C@]2(C)[C@@]1(O)C(=O)COC(=O)c1ccncc1`: the Potency result in test [1] and in test [2] was “inactive” in each case.
`CN1CCCN=C1COC(=O)C(O)(c1ccccc1)C1CCCCC1` (stereo unspecified): the Potency entry in test [1] is “inactive”. In addition, the activity change, negative = inhibition in test [2] is 4.25%.
In the case of `N[C@@H](CSSC[C@H](N)C(=O)O)C(=O)O`, the activity change, negative = cytotoxicity in test [1] was 0.929% [at 0.702 µM] (inactive). Further, the activity change, negative = inhibition in test [2] was -10.6% [at 0.702 µM].
In the case of `OCc1ccccc1O`, the Potency entry in test [1] and in test [2] was “inactive” each time.
In the case of `CCCc1nc(C)c2c(=O)[nH]c(-c3cc(S(=O)(=O)N4CCN(CC)CC4)ccc3OCC)nn12`, the Potency result in test [1] is “inactive”. Further, in test [2], the activity change, negative = inhibition is -31% and -14%.
With `CCOC(=O)c1cc(=O)c2c(OCC(COc3cccc4oc(C(=O)OCC)cc(=O)c34)OC(=O)[C@@H](N)CCCCN)cccc2o1`, the Potency entry in test [1] and in test [2] was “inactive” throughout.
As to `CN1CCN(CCCN2c3ccccc3Sc3ccc(S(=O)(=O)N(C)C)cc32)CC1`, the Potency entry in test [1] is “inactive”. The Potency in test [2] is 25.1 µM (active).
For `COC(=O)C1=C(C)NC(COC(N)=O)=C(C(=O)OC(C)C)C1c1cccc(Cl)c1Cl` (stereo unspecified), the Potency entry in test [1] was “inactive”. Also, the activity change, negative = inhibition in test [2] was -3.4%.
For `NS(=O)(=O)c1cc(C(=O)O)c(NCc2ccco2)cc1Cl`, the Potency result in test [1] and in test [2] was “inactive” throughout.
Take `CC(C)COCC(CN(Cc1ccccc1)c1ccccc1)N1CCCC1` (stereo unspecified): the Potency result in test [1] is “inactive”. Besides, the Potency in test [2] is 14.1 µM (active).
Turning to `C/C=C/c1ccc(O)c(OC)c1`, in test [1], the Potency result is “inactive”. Also, in test [2], the activity change, negative = inhibition is -1.3%.
Turning to `CN1CCN(c2c(F)cc3c(=O)c(C(=O)O)cn(CCF)c3c2F)CC1`, in test [1], the Potency result was “inactive”. Moreover, the activity change, negative = inhibition in test [2] worked out at 2.09%.
With `COc1cc([C@H]2Oc3cc([C@H]4Oc5cc(O)cc(O)c5C(=O)[C@@H]4O)ccc3O[C@@H]2CO)ccc1O`, the Potency result in test [1] is “inactive”. Besides, the activity change, negative = inhibition in test [2] was -12.9%.
For the compound `CCCOc1ccc(C(=O)OCCN(CC)CC)cc1N`, the Potency entry in test [1] was “inactive”. Also, the activity change, negative = inhibition in test [2] is 2.8% and -24.9%.
Turning to `NC(=O)C1(N2CCCCC2)CCN(CCCC(=O)c2ccc(F)cc2)CC1`, the Potency result in test [1] is “inactive”. Moreover, the activity change, negative = inhibition in test [2] stood at 3.21%.
With `CC(=O)OCC1=C(C(=O)O)N2C(=O)[C@@H](NC(=O)CSc3ccncc3)[C@H]2SC1`, the Potency result in test [1] and in test [2] was “inactive” each time.
With `CNC(=O)c1c(I)c(NC(=O)CCCCC(=O)Nc2c(I)c(C(=O)O)c(I)c(C(=O)NC)c2I)c(I)c(C(=O)O)c1I`, the Potency result in test [1] and in test [2] was “inactive” each time.
Turning to `O=C(CCCCCCCCC#CI)Oc1ccccc1`, in test [1], the Potency result is “inactive”. Also, in test [2], the activity change, negative = inhibition worked out at 1.58%.
On the same counts, the results for `C/C(=N/NC(=O)c1ccncc1)C(=O)O` are “inactive” and -2.02%.
On to `CCOc1ccc(C(=O)OCCN(CC)CC)cc1`, for which the Potency entry in test [1] was “inactive”. In addition, the activity change, negative = inhibition in test [2] was -1.6%.
For the compound `O=C(NC1CCN(CCc2c[nH]c3ccccc23)CC1)c1ccccc1`, in test [1], the Potency entry was “inactive”. For the same compound, in test [2], the activity change, negative = inhibition was -25.8%.
On to `O=C(OCC(COC(=O)c1cccnc1)(COC(=O)c1cccnc1)COC(=O)c1cccnc1)c1cccnc1`, for which the Potency result in test [1] is “inactive”. In addition, the activity change, negative = inhibition in test [2] was -26.9%.
Turning to `C[C@@H]1CCC[C@H](C)N1CCCC(O)(c1ccccc1)c1ccccn1` (stereo partly specified), the Potency entry in test [1] was “inactive”. For the same compound, the activity change, negative = inhibition in test [2] is -1.1%.
On the same counts, the results for `CN1CCN(C2=Nc3ccccc3Sc3ccc(Cl)cc32)CC1` are “inactive” and -10.6%.
For the compound `COc1ccc(CN(CCN(C)C)c2ncccn2)cc1`, the Potency entry in test [1] was “inactive”. Also, the activity change, negative = inhibition in test [2] is -19.5%.
Consider `CNC[C@H](O)c1ccc(O)c(O)c1`, for which the Potency result in test [1] and in test [2] was “inactive” in each case.
Turning to `CC1(C)[C@@H](OC(=O)CCC(=O)O)CC[C@]2(C)[C@H]3C(=O)C=C4[C@@H]5C[C@@](C)(C(=O)O)CC[C@]5(C)CC[C@@]4(C)[C@]3(C)CC[C@@H]12`, the Potency entry in test [1] and in test [2] was “inactive” in each case.
Regarding `CCOc1cc(N)c(Cl)cc1C(=O)NCC1CN(Cc2ccc(F)cc2)CCO1` (stereo unspecified), the Potency entry in test [1] and in test [2] was “inactive” each time.

The values above are taken from PubChem BioAssay (NCATS).
